# Values without a mark were called inactive.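 Rule for the calls: active = MAPPIT score above the 99th percentile of random reference set scores in the same batch; inactive = at or below it.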
# B1: ATPsynF (protein)
# chain: MAFGDYPAEYNPKVHGPYDPARFYGKADVPFGQVKLGEIGAWLGRRNKTPNAVAGAVSRAWWRWQHKYVFPKRAGIAPFFQLTVASMTFFYLINYTKLKHHRNYKYH
# B2: Mst57Da (protein)
# chain: MKFLALFVTLLVVLALVSAQKSQNTNHNVIVIGAKKPGAAPAAAAAAAPAAPPAAAPAAAPAAPEAGLADAPAES
# B3: ATPsynCF6 (protein)
# chain: MLSQSLLSGMRVLRTEARRNFGIVAPALNKASDPIQQLFLDKVREYKQKSAGGKLVDSNPDIERELKTELDRVAKQFGSDGKTDMLKFPEFQFPDVKVDPITQAPQ
# B4: spir (protein)
# chain: MTEHQAEEQADTPPTKVKATPTPTPSGKFKDAKEDAFLSTSPDSANGDAQHKLPADQLAMSSSAHPQQAGQARPLILQAFHRCSSPEQCVTLHDILDSFKAPLSEDQAWALIHQFAGLYHQVAVQAHTCAADYEAALPTGFELHFHRDGSVHFSGPDQLTPKEQLQQEQIPLPPQHDVIVDQPDHSASSSGDSSVINRAFDNSNHHHHHQHHHPPLVVSHRKIISELAEIVYTALDYNLPEDEECQVSQELENLFNFMTADETDDDCIDEGIDEGDKRWDDESEEERNDTKELEHIIETCRNHIKTTLPENHYRAVCRALVTETIELRVFLQQVLNNEAGAEKLIKASESSATTQQELAKLGFNDWARFWVQVIDELRRGVRLKKSNHERTPIEYELTPYEILMGDIRAKKYQLRKVMVNGDIPPRVKKDAHAMILEFIRSRPPLKKASDRQLGPPRMCEPSPREQLMESIRKGKELKQITPPEAPTLRERVLPSANSTLSRSRQRLIKVDFSKFQDDDLFYDENSISSSHSTAATHQHHPHFAEMHRCSQPKMPPYPFGGYMVPSQARQDCRETASLMRPRRTMEPAKQVPPPEEPSFTKDEYHKFYDTALESYDLATQCESRRASLRRHTIVGCQSNLDETHSMPPTRPESRQSDDVSKETPKRSPAEQTHPSDEGSSTSSLGPWNKSFMDKQTWMERGDDRLSVTLAEIVHIRSVMTKAELEGLPMDVRVKEDVEKRRVCFLCLRTRFSFFGPWGIQCKLCQRTVCAKCYTKMRIPSEHFRNVPLVLISPSLLSSPASSSTPSPSHHAQQAHSSSTGNIMDDQFPKSLIERLLRSESDRKTRSTVGSAPSSPKHQRSNMSTPGISVGPGASSSSAAATGQAVEALHDQATMSSSYSAAMRPSGVHQQQKQHYNNAMSRSMEGPRSLPVHSPAYRPLSNNSTLERKSRFSRGFNLFSSGSHLAQTQEQKENLRGEQVTVCNDCQGLVNEITSSVKQKRSSARNRTIQNLTLDLTPVWK
# B5: stas (protein)
# chain: MSYCSGVAISADEGITMRNGRAKALQEHSPDQVATPLLPQVPPQEQQDLNPQQQQQQQQQQQATPQKQAMSADEKKATKKSLVIVAGIFVASLVTMCYVYAIFPELNASEKQHLKIPRDIQDAKMLAKVLDRYKDMYYFEVMFGVVVAYVFLQTFAIPGSLFLSILLGFLYKFPIALFLICFCSALGATLCYTLSNLVGRRLIRHFWPKKTSEWSKHVEEYRDSLFNYMLFLRMTPILPNWFINLASPVIGVPLHIFALGTFCGVAPPSVIAIQAGKTLQKMTSSSEAFSWTSMGILMACACASLLPGLLKNKFKHKKEA
# B6: Arp6 (protein)
# chain: MANAVVVLDNGAHTAKVGLANQDEPHVVPNCIMKAKSERRRAFVGNQIDECRDTSALYYILAFQRGYLLNWHTQKTVWDYIFSKDGIGCSLENRNIVITEPQMNFQSIQEATLEILFEEYKVDGVYKTTAADLAAFNYVADSEERTTMESLNCIIIDVGYSFTHVVPFVLGRRVLQGIRRIDMGGKALTNQLKELISYRHLNVMDESHVVNQIKEDVCFVAEDFKQAMQVHYSEEKRREVTVDYVLPDFTTVKRGYVRVPGKPREDEEQQQMVSLCNERFTVPELLFNPSDIGVQQVGIPEAVADCLKACPWEAHRELLLNILIVGGSAQFPGFLPRLKRDLRALVPDDLEVSLICPEDPVRYAWYGGKEVATSPNFEEFVYTQDDYEEYGFQGINQR
# B7: Crk (protein)
# chain: MDTFDVSDRNSWYFGPMSRQDATEVLMNERERGVFLVRDSNSIAGDYVLCVREDTKVSNYIINKVQQQDQIVYRIGDQSFDNLPKLLTFYTLHYLDTTPLKRPACRRVEKVIGKFDFVGSDQDDLPFQRGEVLTIVRKDEDQWWTARNSSGKIGQIPVPYIQQYDDYMDEDAIDKNEPSISGSSNVFESTLKRTDLNRKLPAYARVKQSRVPNAYDKTALKLEIGDIIKVTKTNINGQWEGELNGKNGHFPFTHVEFVDDCDLSKNSTEIC
# B8: CycA (protein)
# chain: MASFQIHQDMSNKENPGIKIPAGVKNTKQPLAVIGGKAEKNALAPRANFAVLNGNNNVPRPAGKVQVFRDVRNLNVDENVEYGAKKSNVVPVVEQFKTFSVYEDNNDTQVAPSGKSLASLVDKENHDVKFGAGQKELVDYDLDSTPMSVTDVQSPMSVDRSILGVIQSSDISVGTETGVSPTGRVKELPPRNDRQRFLEVVQYQMDILEYFRESEKKHRPKPLYMRRQKDISHNMRSILIDWLVEVSEEYKLDTETLYLSVFYLDRFLSQMAVVRSKLQLVGTAAMYIAAKYEEIYPPEVGEFVFLTDDSYTKAQVLRMEQVILKILSFDLCTPTAYVFINTYAVLCDMPEKLKYMTLYISELSLMEGETYLQYLPSLMSSASVALARHILGMEMWTPRLEEITTYKLEDLKTVVLHLCHTHKTAKELNTQAMREKYNRDTYKKVAMMESVEMSKDDFDQLCEAYNCKQKEDEHQQPDINTKSNVNLFYKF
# How the values were obtained:
# Assay in all cases: MAPPIT interaction score (arbitrary units); higher = stronger binary interaction signal, active = hit call of the paper
# ATPsyndelta = molecular target: ATPsyndelta
# Description: (§1)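 MAPPIT in HEK293T cells: Drosophila bait and prey ORFs (from the FlyBi ORF collection) were co-transfected in quadruplicate, with two wells stimulated by erythropoietin. Interaction-dependent JAK-STAT activation was read out with a STAT-responsive firefly luciferase reporter. Positive calls use the 99th percentile of random reference set (RRS) scores within each batch […]. Batches Dvs01 and Dvs02 used the N-N configuration and Dvs04 the N-C configuration. Pairs come from FlyBi screens, CuraGen, DPiM, Finley Y2H, Lit-BM-16, Lit-BS-16 and RRS.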
# ATPsynCF6L = details: MAPPIT configuration: N-C; pair source set: screen_3
# Description: as §1
# CG13643 = details: MAPPIT configuration: N-C; pair source set: screen_3
# Description: as §1
# Dpm3 = details: MAPPIT configuration: N-C; pair source set: screen_3
# Description: as §1
# NaPi-T = details: MAPPIT configuration: N-C; pair source set: screen_4
# Description: as §1
# Pdk1 = details: MAPPIT configuration: N-N; pair source set: Curagen_high_conf
# Description: as §1
# ATPsynF = details: MAPPIT configuration: N-N; pair source set: DPIM
# Description: as §1
# Acp1 = details: pair source set: RRS
# Description: as §1
# ATPsynC = details: MAPPIT configuration: N-C; pair source set: screen_3
# Description: as §1
# ATPsynG = details: MAPPIT configuration: N-N; pair source set: Lit-BS-16
# Description: as §1
# sle = details: MAPPIT configuration: N-N; pair source set: Lit-BS-16
# Description: as §1
# CG15572 = details: MAPPIT configuration: N-C; pair source set: screen_4
# Description: as §1
# CG42659 = details: MAPPIT configuration: N-C; pair source set: screen_3
# Description: as §1
# Polr3E = details: MAPPIT configuration: N-C; pair source set: screen_4
# Description: as §1
# ATPsyngamma = details: MAPPIT configuration: N-N; pair source set: DPIM
# Description: as §1
# 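Note: HEK293T cells with Epo stimulation, STAT-responsive firefly luciferase reporter, fold induction versus unstimulated cells divided by the larger fold induction of two negative controls lacking either bait or prey.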
binder,measurement,setting,value
B1,MAPPIT interaction score,"ATPsyndelta; MAPPIT configuration: N-N, pair source set: DPIM",0.173
B2,MAPPIT interaction score,ATPsynCF6L,0.192
same,MAPPIT interaction score,CG13643,-0.565
same,MAPPIT interaction score,Dpm3,0.043
same,MAPPIT interaction score,NaPi-T,1.02
same,MAPPIT interaction score,Pdk1,-0.52
B3,MAPPIT interaction score,ATPsynF,-0.221
B4,MAPPIT interaction score,Acp1; MAPPIT configuration: N-C,-0.762
same,MAPPIT interaction score,Acp1; MAPPIT configuration: N-N,0.149
B5,MAPPIT interaction score,ATPsynC,0.0375
B6,MAPPIT interaction score,ATPsynG,0.0569
same,MAPPIT interaction score,sle,-0.421
B7,MAPPIT interaction score,"ATPsyndelta; MAPPIT configuration: N-C, pair source set: screen_4",2.72
same,MAPPIT interaction score,CG15572,0.475
same,MAPPIT interaction score,CG42659,0.17
same,MAPPIT interaction score,Polr3E,2.44
B8,MAPPIT interaction score,ATPsyngamma,1.52

# Source: the supplement of paper PMC10105736
